Molecules are shown by their SMILES. Records with an inconclusive call do not appear. Values without a mark were called inactive. The call rests on the fitted dose curve; in most records, active means well fitted cell-killing curve with a large enough effect; inconclusive means small, poorly fitted or top-dose-only effect, or effect the other way; inactive means flat fitted curve, though single readings scatter.

Results on 16 molecules are retold here after PubChem BioAssay (NCATS).
On the % scale 0 is the no-effect control and ±100 the full control effect.

The subject of the test is SKOV3. Briefly: Primary qHTS to identify gynecologic anti-cancer compounds using libraries of approved drugs and bioactive compounds (AID 1345084). Further: nearly all actives have a fitted effect of over 55% in size. The note with it: Gynecologic cancer cell panel viability, ATPlite luminescence, 48 h; series mostly up to 57.5 µM; activity change, negative = cytotoxicity: at the top concentration. A digest of the protocol:
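Luminescence from the ATPlite ATP-monitoring reagent indicates viable cell number; lower signal means cytotoxicity. Cells received compound 16 h after seeding and were exposed for 48 h across five concentrations.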
For the molecule `CC1CC(=O)C2=C(O1)OC1(C)CCC3C(C)(C)C=CC(=O)C3(C)C1C2` (stereo unspecified), the “activity change, negative = cytotoxicity” value was 7.26% [at 38.5 µM].
For `COc1ncc(-c2ccc3c(Nc4cc(Oc5cc(F)cc(F)c5)cc(C(=O)O)c4)c(S(=O)(=O)NC4CC4)cnc3c2)c(OC)n1` the value was 0.704%; for `CC(=O)O[C@@H]1[C@H]2[C@@H](OC(=O)c3ccccc3)[C@@H](C)C[C@]2(O)[C@H](OC(C)=O)[C@@]2(C)[C@@H]3CC(C)(C)C(=O)[C@]3(OC(C)=O)C[C@@]12C`, -9.15% [at 25.3 µM].
To `COc1ccc(/C=C/C(=O)O[C@@H]2[C@@H](OC(C)=O)[C@@H](OC(C)=O)[C@H](O[C@H]3[C@@H]4C=CO[C@@H](O[C@@H]5O[C@H](CO)[C@@H](O)[C@H](O)[C@H]5O)[C@@H]4[C@@]4(CO)O[C@@H]34)O[C@H]2C)cc1O` belongs 4.82% [at 25.3 µM]; to `CC1=CC(=O)OC(C)(CC(C)(O)C(=O)O)C1` (stereo unspecified), 6.35%; to `O=C(OCc1cccc(O)c1O[C@@H]1O[C@H](CO)[C@@H](O)[C@H](O)[C@H]1O)C1(O)C(=O)C2C=CC1C1C=CC(=O)C(O)(C(=O)OCc3cccc(O)c3O[C@@H]3O[C@H](CO)[C@@H](O)[C@H](O)[C@H]3O)C21` (stereo partly specified), 4.95% [at 11.6 µM].
As to `C[C@H]1[C@H](C)CC[C@]2(C(=O)O)CC[C@]3(C)C(=CC[C@@H]4[C@@]5(C)C[C@@H](O)[C@H](O)[C@@](C)(CO)[C@@H]5CC[C@]43C)[C@H]12`, the “activity change, negative = cytotoxicity” value was 41.8%.
To `COc1cc(C[C@H]2COC(=O)[C@@H]2Cc2ccc(O)c(OC)c2)ccc1O` belongs 8.55% [at 38.5 µM]; to `COC(=O)C1=CO[C@@H](O[C@@H]2O[C@H](CO)[C@@H](O)[C@H](O)[C@H]2O)[C@@H]2[C@@](C)(O)[C@@H](O)C[C@]12O`, 3.03% [at 25.3 µM].
For `C/C(=C\CCC(C)(O)c1ccc(C)cc1)C(=O)O` (stereo unspecified) the value was 0%.
On to `C/C=C(\C)C(=O)O[C@H]1[C@H](O)[C@]2(COC(C)=O)[C@H](O)C[C@]3(C)C(=CCC4[C@@]5(C)CC[C@H](O[C@@H]6O[C@H](C(=O)O)[C@@H](O[C@@H]7O[C@H](CO)[C@@H](O)[C@H](O)[C@H]7O)[C@H](O)[C@H]6O[C@@H]6O[C@H](CO)[C@@H](O)[C@H](O)[C@H]6O)[C@](C)(CO)C5CC[C@]43C)[C@@H]2CC1(C)C` (stereo partly specified), for which the activity change, negative = cytotoxicity was 20.3% [at 11.6 µM].
To `COC1=Cc2c(nc3n(c2=O)C(C)C(=O)NC3(O)C(C)C)OC=C1` (stereo unspecified) belongs -28.1% [at 38.5 µM]; to `COc1c(C(CC(C)C)OC(C)=O)ccc(Oc2c(O)cc(C)cc2/C=C/C(C)=O)c1C(=O)O` (stereo unspecified), -10.6% [at 25.3 µM].
Consider `COc1cc(O[C@@H]2O[C@H](CO)[C@@H](O)[C@H](O)[C@H]2O)c(CCC(=O)OC[C@H]2O[C@@H](Oc3cc(OC)c(C4OC(=O)C(C)(O)C4O)cc3CCC(=O)O)[C@H](O)[C@@H](O)[C@@H]2O)cc1C1OC(=O)C(C)(O)C1O` (stereo partly specified), for which the activity change, negative = cytotoxicity was -20.1% [at 11.6 µM].
For the molecule `CC1CC(O)CC(C)(C)C1(O)CCO` (stereo unspecified), the “activity change, negative = cytotoxicity” value is -1.18%.
For `CC(=O)c1c(O)cc2c(c1C)C(=O)CC(O)C2` (stereo unspecified) the value was 2.92%.
